Screens from PubChem.
A selection: hits, their analogues and other compounds. The true share with any hit is near 8.9%.
M1 agonist – M1 muscarinic receptor agonism; CHO-M1 cells, Fluo-4 calcium fluorescence, agonist mode; stronger effect = higher value; B-score at 10 µM; hit rate 3% among 64,000;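 active means fluorescence rise, raw or as B-score row- and column-corrected plate score, outside the 99.7% band of its plate's samples, either direction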
mHtt clearance – compounds clearing mutant huntingtin protein. HeLa Exon1htt(103Q)mCFP, aggregate imaging; zero = plate's median compound well. inhibition, % at 1.5 µM. hit rate 0.42% among 47,000;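 active means inhibition of aggregate fluorescence above about 70%, also judged a hit by eye on the cell image, limit read from the data, passing the limit was not always enough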;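 further: cells exposed to compound for three days before fixation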
D1 allo mod – allosteric modulators of human D1 dopamine receptor; P21728; HEK293 D1, CRE-luciferase, dopamine EC30 potentiation; actives deviate in either direction; B-score at 10 µM; hit rate 5.9% among 58,000; AID 641;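 active means luminescence count or its row- and column-corrected plate score outside the 99.7% band of the plate's sample wells, on either side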
M1 antagonist – blocks the rat M1 muscarinic receptor response to acetylcholine | P08482 | hit rate 3.4% among 64,000 | B-score at 10 µM | CHO-M1 cells, Fluo-4 calcium, ACh EC80 antagonist mode; stronger effect = lower value;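 active means calcium fluorescence response, raw or row-and-column corrected B-score, differing from the plate sample mean either way at a set confidence level, mostly lower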
Target sequence (P08482 whole entry, looked up): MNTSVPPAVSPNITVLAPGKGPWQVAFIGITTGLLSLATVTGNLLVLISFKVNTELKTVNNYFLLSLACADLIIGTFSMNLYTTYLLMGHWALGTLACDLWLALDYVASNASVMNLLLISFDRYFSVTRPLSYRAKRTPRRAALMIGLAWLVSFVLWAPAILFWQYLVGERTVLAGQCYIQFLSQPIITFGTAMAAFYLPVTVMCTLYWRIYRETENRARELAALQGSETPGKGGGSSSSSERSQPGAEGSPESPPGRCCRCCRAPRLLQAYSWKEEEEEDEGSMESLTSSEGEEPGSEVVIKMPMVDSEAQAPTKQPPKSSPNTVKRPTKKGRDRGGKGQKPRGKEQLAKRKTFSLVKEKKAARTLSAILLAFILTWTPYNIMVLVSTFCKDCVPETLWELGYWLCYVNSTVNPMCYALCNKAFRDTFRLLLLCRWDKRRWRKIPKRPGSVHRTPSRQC
WNV NS2B-NS3 inh – WNV NS2B-NS3 proteinase inhibition | P06935 | WNV NS2B-NS3 protease, fluorogenic substrate Ex360/Em465; stronger effect = lower value | z-score (test concentration not listed) | hit rate 0.18% among 65,000; in the data active means z-score below about -3
D1 mod confirm – D1 receptor (human) allosteric modulation, confirmed. shares compounds with D1 allo mod. HEK293 D1 CRE-luciferase, dopamine EC30 potentiation; stronger effect = higher value. luminescence at 10 µM. hit rate 88% among 2,200. AID 642;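 active means luminescence in either of two replicates above the same-plate mean plus 3 SD of the low-dose dopamine control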
D1 ag no DA – activates D1 CRE-luciferase signal without dopamine present. shares compounds with D1 allo mod. HEK293 D1 CRE-luciferase, luminescence, no dopamine; stronger effect = higher value. luminescence at 10 µM. hit rate 0.8% among 1,900; in the data active means luminescence above about 3900
Isoprot counter – isoproterenol response counter-screen activity for D1 modulators; shares compounds with D1 allo mod; HEK293 D1 CRE-luciferase, isoproterenol EC30 counter-screen; calls only at 10 µM; hit rate 63% among 2,200; AID 647;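 active means luminescence in either replicate above plate mean of wells with a partly effective reference agonist dose plus 3 SD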;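 further: isoproterenol raises cAMP through native beta-adrenoceptor Gs so signal bypasses D1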
Starred values were filed as active, the others as inactive.

O=C(NCCCN1CCCC1=O)c1ccc(Cl)c(NS(=O)(=O)c2ccc(F)cc2)c1 was read as M1 agonist 1.3, D1 allo mod 0.56, M1 antagonist -0.31 and WNV NS2B-NS3 inh -0.45.
CCOC(=O)c1nc(-c2ccccc2)oc1N(C)C was read as M1 agonist 0.32, D1 allo mod 4*, M1 antagonist 0.57, WNV NS2B-NS3 inh -0.2, D1 mod confirm 9692*, D1 ag no DA 1608 and Isoprot counter inactive.
O=C(c1cccnc1)N(Cc1ccccc1)c1ccccc1 was read as M1 agonist 0.87, mHtt clearance -24, D1 allo mod 6.8*, M1 antagonist 1.9, WNV NS2B-NS3 inh -0.24, D1 mod confirm 15108*, D1 ag no DA 1816 and Isoprot counter active.
`CN1CCN(C(=O)c2cc3nc(-c4ccccc4)cc(C(F)(F)F)n3n2)CC1` gave M1 agonist -0.62, mHtt clearance 30, D1 allo mod -0.1, M1 antagonist 0.018 and WNV NS2B-NS3 inh 1.5.
`COC(=O)c1ccc(OCCn2cnc3ccccc3c2=O)cc1` gave M1 agonist -0.092, D1 allo mod 5.2*, M1 antagonist -1.1, WNV NS2B-NS3 inh -0.16, D1 mod confirm 9464*, D1 ag no DA 2040 and Isoprot counter inactive.
`Cc1ccc(Cn2ncc3c(N4CCCC4)ncnc32)cc1` gave M1 agonist 1.1, mHtt clearance 28, D1 allo mod 2.7*, M1 antagonist -0.43, WNV NS2B-NS3 inh -0.0019, D1 mod confirm 10768*, D1 ag no DA 1564 and Isoprot counter active.
COc1ccc(C2C(C(=O)Nc3cc(C)on3)c3ccccc3C(=O)N2C)cc1OC (stereo not given) was read as M1 agonist 0.0094, mHtt clearance -14, D1 allo mod 0.57, M1 antagonist 0.79 and WNV NS2B-NS3 inh -0.3.
Screening CCOc1ccc(C2CC(c3cccc(OC)c3)n3nc(N)nc3N2)cc1 (stereo not given) returned M1 agonist -0.33, D1 allo mod 1.8, M1 antagonist 0.03 and WNV NS2B-NS3 inh -0.08.
`Cc1cccc(C)c1OCC(=O)Nc1cccc(NC(=O)c2ccco2)c1` gave M1 agonist -0.11, mHtt clearance 11, D1 allo mod -0.38, M1 antagonist 0.58 and WNV NS2B-NS3 inh 0.1.
`N#Cc1nc(-c2ccccc2F)oc1NCc1cccc2c1OCO2` gave M1 agonist -0.66, mHtt clearance 8, D1 allo mod 21*, M1 antagonist -0.57, WNV NS2B-NS3 inh -1.4, D1 mod confirm 21008*, D1 ag no DA 1688 and Isoprot counter active.
For CCN(CC(=O)N1CCOCC1)S(=O)(=O)c1ccc(C)cc1 the results were M1 agonist -1.6, mHtt clearance 20, D1 allo mod 0.65, M1 antagonist -0.12 and WNV NS2B-NS3 inh -0.07.
Screening CCn1ncc2c1C(=O)NC1c3ccccc3C(=O)N21 (stereo not given) returned M1 agonist 1.1, D1 allo mod 17*, M1 antagonist -0.38, WNV NS2B-NS3 inh 0.8, D1 mod confirm 21460* and Isoprot counter active.
COc1cccc(C(=O)N/N=C(/c2ccccc2)c2ccccn2)c1 was read as mHtt clearance -11.
Cc1ccc(S(=O)(=O)N2CCN(C(=O)CN3CCc4ccccc4C3)CC2)cc1 was read as M1 agonist -0.0078, mHtt clearance 20, D1 allo mod -0.15, M1 antagonist -1.7 and WNV NS2B-NS3 inh 1.8.
Cc1ccc(OCCN2C(=O)OC(C)(C)C2(C)O)cc1 (stereo not given) was read as M1 agonist -0.089, mHtt clearance -36, D1 allo mod 5.5*, M1 antagonist -0.13, WNV NS2B-NS3 inh -0.23, D1 mod confirm 7404*, D1 ag no DA 1572 and Isoprot counter inactive.
Cc1nnc2c(NC(C)C)nc3ccccc3n12 was read as M1 agonist -0.025, mHtt clearance 23, D1 allo mod 16*, M1 antagonist 0.0062, WNV NS2B-NS3 inh 0.0016, D1 mod confirm 12020*, D1 ag no DA 1592 and Isoprot counter active.
Screening CC1CCCCN1S(=O)(=O)c1ccc(NC(=O)CSc2nnnn2C)cc1 (stereo not given) returned M1 agonist -1.5, D1 allo mod 0.073, M1 antagonist 0.052 and WNV NS2B-NS3 inh 0.77.
CC(C)CC(=O)N1CCN(S(=O)(=O)c2ccc(F)cc2)CC1 was read as M1 agonist 0.39, mHtt clearance 52, D1 allo mod 0.14, M1 antagonist -0.41 and WNV NS2B-NS3 inh 0.32.
`O=C(CN1C(=O)c2ccccc2S1(=O)=O)N1CCN(c2ccc(F)cc2)CC1` gave M1 agonist 1.3, D1 allo mod 0.0044, M1 antagonist 0.096 and WNV NS2B-NS3 inh 1.2.
For Cc1noc(C)c1COC(=O)c1ccc(-c2nc3ccccc3s2)s1 the results were M1 agonist -0.044, mHtt clearance 5, D1 allo mod -1.2, M1 antagonist 0.013 and WNV NS2B-NS3 inh 0.61.
`Cc1ccc(C2CC(c3ccccc3C)n3nc(N)nc3N2)cc1` (stereo not given) gave M1 agonist -1.1, D1 allo mod 5.3*, M1 antagonist 0.51, WNV NS2B-NS3 inh -0.39, D1 mod confirm 6604, D1 ag no DA 1668 and Isoprot counter inactive.
For O=C(C1CC1)N1CCc2cc(S(=O)(=O)N(CCO)Cc3ccccc3)ccc21 the results were M1 agonist -2.7, D1 allo mod 4.2*, M1 antagonist 0.42, WNV NS2B-NS3 inh -0.34, D1 mod confirm 15244*, D1 ag no DA 1640 and Isoprot counter active.
COc1cccc(NC(=O)N(C2CCCCC2)C(C)c2cccs2)c1 (stereo not given) was read as mHtt clearance 3.
`CCn1c(SCC(=O)Nc2cc(C)on2)nc2c(c1=O)SC(C)C2` (stereo not given) gave M1 agonist -0.16, D1 allo mod 6.2*, M1 antagonist -0.6, WNV NS2B-NS3 inh 1, D1 mod confirm 6212*, D1 ag no DA 1608 and Isoprot counter inactive.
Screening CCC(=O)N1CCc2cc(S(=O)(=O)Nc3ccc4c(c3)OCCO4)ccc21 returned D1 allo mod -0.23 and WNV NS2B-NS3 inh 0.46.
`COC(=O)c1ccccc1NC(=O)c1ccc(NS(C)(=O)=O)cc1` gave M1 agonist 0.55, mHtt clearance 14, D1 allo mod 8*, M1 antagonist -0.71, WNV NS2B-NS3 inh -0.72, D1 mod confirm 9992*, D1 ag no DA 1724 and Isoprot counter active.
Screening CCCN(C#N)c1nc(NCC)nc(NC(C)C)n1 returned M1 agonist 0.66, mHtt clearance -26, D1 allo mod 17*, M1 antagonist -0.28, WNV NS2B-NS3 inh 0.75, D1 mod confirm 24080*, D1 ag no DA 1560 and Isoprot counter active.
